Statin myotox sup – suppressors of simvastatin-induced myotoxicity in C2C12 myotubes; ATP luminescence, 48 h; scaled: DMSO 0, geranylgeraniol control 100; rescue of ATP level, % at 7.49 µM; 330,000 tested, 0.78% active;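 active = mean ATP rescue above about 67%, or every replicate alone reaching that limit, limit read from the data, passing the limit was not always enough; inconclusive = no clear call, values can overlap the other calls; inactive = mean under the limit and some replicate under it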;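 note: myotubes were challenged with 10 µM simvastatin during compound exposure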
esBAF inh – inhibitors of esBAF chromatin remodeling in mouse ES cells | Bmi1-luciferase knock-in reporter, 24 h; 100% = twice the neutral-well signal | reporter increase, % at 12.5 µM | 350,000 tested, 2% active; in the data active = activation above about 40%; inconclusive = no clear call, values can overlap the other calls;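 note: 0% = median of the plate's neutral control wells and 100% = double that signal; a rise in the Bmi1 reporter signal indicates esBAF inhibition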
LMP1 NFkB inh – inhibitors of Epstein-Barr LMP1-induced NF-kappaB reporter. LMP1-induced NF-kappaB luciferase reporter cells, luminescence. 350,000 tested, 0.69% active. AID 504558. inhibition, % at 12.5 µM; in the data active = inhibition above about 41%; inconclusive = no clear call, values can overlap the other calls;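 note: 0% = neutral control wells and 100% = reference inhibitor control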
Wnt bcat act – activators of Wnt/beta-catenin signaling; Wnt/beta-catenin reporter cell assay, activator, plate reader; activation, % at 9.35 µM; 300,000 tested, 1.2% active; AID 743398; in the data active = activation above about 30%, passing the limit was not always enough; inconclusive = no clear call, values can overlap the other calls;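 note: 0% = neutral control wells and 100% = positive control wells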
MITF TRPM1 inh – inhibitors of MITF-driven TRPM1 promoter in melanoma cells. SK-MEL-5 TRPM1 promoter luciferase, 24 h. inhibition, % at 12.5 µM. 330,000 tested, 0.83% active. AID 488899;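 active = mean inhibition across replicates of 60% or more, whatever share of single replicates reaches that level; inconclusive = some that reach 60%, reason not given; inactive = mean inhibition across replicates below 60%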
MITF TRPM1 HTS – MITF TRPM1 promoter activation in melanoma cells; activation, % at 12.5 µM; 300,000 tested, 0.75% active; SK-MEL-5 TRPM1-promoter luciferase, 24 h; % of positive control, neutral wells = 0; AID 588334;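 active = mean activation of at least 80% with every replicate also reaching 80%; inconclusive = mean reaches 80% but some replicate falls short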;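 note: 0% = neutral control wells and 100% = parthenolide positive control wells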
The depositor's hits bear a star. Compounds with a hit are over-represented: about 4% of the library has one in this group of screens.

How did COc1ccccc1Nc1ncc(-c2cccs2)s1 do in these assays?
Statin myotox sup: -14; esBAF inh: 54*; LMP1 NFkB inh: -55; MITF TRPM1 inh: -70; MITF TRPM1 HTS: 72

Results for Cc1ccc(C(=O)OC(C)CN2C(C)CCCC2C)cc1 (configuration not stated) ?
Statin myotox sup: 14; esBAF inh: -1; LMP1 NFkB inh: 3; Wnt bcat act: 0; MITF TRPM1 inh: -18; MITF TRPM1 HTS: 16

Results for COc1ccc2c(c1)CC/C(=C\C=C\c1ccccc1)C2=O ?
Statin myotox sup: 9; esBAF inh: inconclusive; LMP1 NFkB inh: -8; Wnt bcat act: 31*; MITF TRPM1 inh: -22

How did O=C(O)Cc1sc(Nc2ccc(Cl)cc2)nc1-c1cccs1 do in these assays?
LMP1 NFkB inh: 51*; Wnt bcat act: 1; MITF TRPM1 inh: 81*; MITF TRPM1 HTS: -80

Results for COc1ccc(/C=C/c2ccc3ccccc3[n+]2C)cc1OC ?
Statin myotox sup: -15; esBAF inh: 55*; LMP1 NFkB inh: -30; MITF TRPM1 inh: -24; MITF TRPM1 HTS: 20

What do the screens show for `Cc1cccc(CNC(=O)c2ccccc2NC(=O)C2=CSCCO2)c1`?
Statin myotox sup: 2; esBAF inh: 5; LMP1 NFkB inh: 7; Wnt bcat act: -2; MITF TRPM1 inh: -11; MITF TRPM1 HTS: 3

Results for CCOC(=O)CSc1nc2ccc(C)cc2cc1C#N ?
Statin myotox sup: 2; esBAF inh: 71*; LMP1 NFkB inh: -68; Wnt bcat act: -1; MITF TRPM1 inh: -131; MITF TRPM1 HTS: 134*

Results for CCc1ccccc1NC(=O)c1cnc2n(c1=O)CCS2 ?
Statin myotox sup: -6; esBAF inh: 9; LMP1 NFkB inh: 2; Wnt bcat act: 2; MITF TRPM1 inh: -23; MITF TRPM1 HTS: 30

What do the screens show for `Cc1noc(C)c1-c1ccc(C(=O)Nc2cccc(C(F)(F)F)c2)c2occc12`?
Statin myotox sup: -6; esBAF inh: 53*; Wnt bcat act: -1

How did CCc1ccc(NC(=O)c2noc3c2CCCCC3)cc1 do in these assays?
Statin myotox sup: -25; esBAF inh: 26; LMP1 NFkB inh: -59; MITF TRPM1 inh: -47; MITF TRPM1 HTS: 49

How did CC(C)COCc1ccc(O)c2ncccc12 do in these assays?
LMP1 NFkB inh: 8; Wnt bcat act: -1; MITF TRPM1 inh: 63*; MITF TRPM1 HTS: -60

How did Cc1ccc(CNC(=O)c2ccc(N3CCC4(CC3)CC(c3ccccc3)=NO4)c(NC(=O)c3ccc(Cl)c([N+](=O)[O-])c3)c2)cc1 do in these assays?
Statin myotox sup: 7; esBAF inh: -3; LMP1 NFkB inh: 1; Wnt bcat act: -10; MITF TRPM1 inh: 4; MITF TRPM1 HTS: -2

Results for CC(=O)c1ccc(OCc2cc(C(=O)NCC3CCCCO3)no2)cc1 (configuration not stated) ?
LMP1 NFkB inh: -10; Wnt bcat act: -2; MITF TRPM1 inh: -35; MITF TRPM1 HTS: 32

What do the screens show for `Cc1cc(C)cc(N(C(C)C(=O)NCCC2=CCCCC2)S(C)(=O)=O)c1` (configuration not stated)?
Statin myotox sup: 93*; esBAF inh: 6; LMP1 NFkB inh: -6; Wnt bcat act: -1; MITF TRPM1 inh: 13; MITF TRPM1 HTS: -16

Results for CCOc1cc(/C=C/C(=O)O)ccc1OCCOc1ccccc1 ?
Statin myotox sup: 2; esBAF inh: -10; LMP1 NFkB inh: -20; Wnt bcat act: -3; MITF TRPM1 inh: 2; MITF TRPM1 HTS: 1

How did Cc1cc(C)c(S(=O)(=O)N2CCN=C2c2ccccc2)cc1C do in these assays?
Statin myotox sup: 99*; esBAF inh: -4; LMP1 NFkB inh: 2; Wnt bcat act: 3; MITF TRPM1 inh: -3; MITF TRPM1 HTS: 7

Results for O=C(Nc1ccccc1C(=O)N1CCOCC1)c1ccc(F)cc1 ?
Statin myotox sup: 86*; esBAF inh: 0; LMP1 NFkB inh: -3; MITF TRPM1 inh: -3; MITF TRPM1 HTS: -2

What do the screens show for `Cc1ccn2c(c1)nc(=S)n2C(=O)c1ccccc1`?
LMP1 NFkB inh: 49*; Wnt bcat act: -6; MITF TRPM1 inh: 41; MITF TRPM1 HTS: -41

Results for O=C(NNC(=O)c1cccs1)c1ccc(S(=O)(=O)N2CCCCC2)cc1 ?
LMP1 NFkB inh: -8; Wnt bcat act: -1; MITF TRPM1 inh: 4; MITF TRPM1 HTS: -2

What do the screens show for `COc1cccc(CNC(=O)CCC2CCCN(C(=O)c3ccoc3)C2)c1` (configuration not stated)?
Statin myotox sup: -2; esBAF inh: -4; LMP1 NFkB inh: -1; Wnt bcat act: 1; MITF TRPM1 inh: 11; MITF TRPM1 HTS: -8

Results for COc1ccc(/C=C(\NC(=O)c2ccco2)C(=O)NCCc2nc3ccccc3[nH]2)cc1 ?
Wnt bcat act: 0

Results for Cc1ccc(C(C(=O)NC2CCCC2)N(Cc2ccc(F)cc2)C(=O)c2snc(C(N)=O)c2N)o1 (configuration not stated) ?
Statin myotox sup: 15; esBAF inh: 3; LMP1 NFkB inh: -5; Wnt bcat act: 1; MITF TRPM1 inh: 4; MITF TRPM1 HTS: -8

Results for COc1ccc(C(=O)CC(=O)C(=O)Nc2cccc(F)c2)cc1 ?
Statin myotox sup: 9; esBAF inh: 10; LMP1 NFkB inh: -2; Wnt bcat act: 2; MITF TRPM1 inh: 5; MITF TRPM1 HTS: -3

Results for COc1ccc2c(c1)C(=NNc1ccc(C(=O)O)cc1)c1cc(OC)ccc1-2 ?
Statin myotox sup: -28; esBAF inh: 8; LMP1 NFkB inh: -9; Wnt bcat act: 7; MITF TRPM1 inh: -11; MITF TRPM1 HTS: 12

What do the screens show for `Cc1ccc(-c2ccc(/C=N/N3C(=O)C4C5C=CC(C6CC56)C4C3=O)o2)c([N+](=O)[O-])c1` (configuration not stated)?
Statin myotox sup: 12; esBAF inh: 3; LMP1 NFkB inh: 3; MITF TRPM1 inh: -8; MITF TRPM1 HTS: 8

How did CN(C)CCCN(C(=O)c1ccc(S(=O)(=O)N2CCc3ccccc32)cc1)c1nc2ccc(F)cc2s1 do in these assays?
Statin myotox sup: -1; esBAF inh: -1; LMP1 NFkB inh: -10; Wnt bcat act: -4; MITF TRPM1 inh: 29; MITF TRPM1 HTS: -28

How did COC(=O)c1ccc(COC(=O)c2ccc(SC)cc2OC)cc1 do in these assays?
Statin myotox sup: 6; esBAF inh: 63*; LMP1 NFkB inh: -11; Wnt bcat act: -4; MITF TRPM1 inh: -13; MITF TRPM1 HTS: 17

How did O=C(N/N=C/c1ccc(Br)cc1)c1ccc(Br)o1 do in these assays?
LMP1 NFkB inh: -9; Wnt bcat act: 56*; MITF TRPM1 inh: -106; MITF TRPM1 HTS: 103*

What do the screens show for `O=C(O)c1ccccc1SCc1csc(-c2ccccc2)n1`?
Statin myotox sup: 11; esBAF inh: 47*; LMP1 NFkB inh: -1; Wnt bcat act: 5; MITF TRPM1 inh: 7; MITF TRPM1 HTS: -5
